Bioassay records (PubChem BioAssay)
This excerpt belongs to a sample that is enriched for hits.
VACV E9 pol inh – inhibitors of vaccinia virus processive DNA synthesis (E9 polymerase). AID 493162. actives 0.94% (n = 46,000). in vitro processive DNA synthesis, absorbance read-out; active compounds read low. normalized absorbance, % (no concentration beside the values); in the data active means normalized absorbance mostly below about 85%, no sharp cut-off; inactive means mostly above about 86%
* = called active by the depositor.

SMILES | VACV E9 pol inh
O=C(NCCCN1CCCC1)c1csc2c1CCCCC2 | 97.9
CCN(CC)CCNc1nc(C)cc(C)n1 | 101.8
N#Cc1c(-c2ccccc2)noc1/C=C/Nc1ccccc1 | 92.6
CC1CCCN(CCCNC(=O)c2coc3nc4ccccc4nc23)C1 (centres undefined) | 60.3*
CC(NC(=O)c1ccncc1)C(c1cccs1)N1CCN(c2ccccc2)CC1 (centres undefined) | 99.1
CC1=CC=C(N(CC2=NCCN2)c2cccc(O)c2)CC1 | 99.6
CC1CCN(CC(O)Cn2c3ccccc3c3ccccc32)CC1 (centres undefined) | 95.9
O=C(O)C(Cc1ccccc1)N1C(=O)/C(=C/c2ccccc2)SC1=S (centres undefined) | 97.0
COc1cc(OC)cc(C(=O)NCCc2cc3ccc(C)c(C)c3[nH]c2=O)c1 | 101.6
COc1cc(CCC(O)c2ccc(C)cc2)cc(OC)c1OC (centres undefined) | 111.8
C[n+]1ccc(/C=C/c2ccc3c(c2)OCO3)c2ccccc21 | 59.9*
CCOC(=O)c1[nH]ncc1Sc1ccc(Cl)cc1 | 101.4
O=Nc1c(O)n(CN2CCCCC2)c2ccccc12 | 98.4
CCOC(=O)N1CCN(c2cc(NCCC(=O)O)c3c4c(onc24)-c2ccccc2C3=O)CC1 | 69.5*
NC(=O)Cn1cc(/C=C2/C(=O)NC(=O)N(C3CCCCC3)C2=O)c2ccccc21 | 99.8
O=C(/C=C/c1ccco1)Nc1cccc(NC(=O)/C=C/c2ccco2)n1 | 84.8*
Fc1ccc2nc(Nc3nc4ccc(F)cc4s3)sc2c1 | 95.5
O=C(NCc1nnc(SC/C=C/c2ccccc2)o1)c1cccs1 | 99.3
CCN(CC)CCOc1ccc(/C(C)=N\O)cc1 | 100.5
COc1ccc2c(c1)cc1n2CCN=C1N | 90.3
Cc1ccc(C(=O)NCCN2CCCC2)cc1 | 99.9
O=C(Nc1ccccc1F)OCC1CCCN2CCCCC12 (centres undefined) | 100.9
O=C(/C=C/c1ccco1)/C=C/c1ccco1 | 8.6*
CCOC(=O)c1cc(-c2ccccc2)sc1NC(=O)CN1CCCC1 | 74.1
c1cn(-c2ccc(N3CCCCC3)nn2)cn1 | 104.4
CCC(C)C(NS(=O)(=O)c1cccc(C(F)(F)F)c1)C(=O)NCc1ccccc1 (centres undefined) | 91.2
Cc1cccc(C(=O)NCCSc2c[nH]c3ccccc23)c1 | 101.0
O=C(O)c1ccccc1SCC(=O)N1CCCC1 | 89.9
